In PubChem BioAssay AID596 (National Center for Advancing Translational Sciences (NCATS), 2007):
About 1,400 (2%) of roughly 71,000 compounds were called active. Not shown: some 3% with an inconclusive outcome. Calls follow the shape of the dose curve; as a rule, active = well fitted curve in the direction sought with a large enough effect; inconclusive = small, poorly fitted or top-dose-only effect; inactive = no such curve, though single readings can be large or run the other way. What follows is part of a selection rich in actives, with near analogues and random picks from the rest.

Target: Microtubule-associated protein tau (Homo sapiens) (UniProt P10636)
Experiment: qHTS Assay for Tau Filament Binding;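 also: actives lower thioflavin S fluorescence by blocking filaments or displacing dye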
Conditions: recombinant tau filaments, thioflavin S fluorescence, 15 h, filaments grown with octadecylsulfate alongside compound; series mostly up to 57.1 µM; activity change, negative = inhibition: at the top concentration
In short: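 Quantitative HTS: thioflavine S signal from ODS-induced tau filaments, excited at 450 nm, emission 510 nm. Conditions: 1 uM tau, 30 uM ODS, 15 h at 37 C, pH 7.4.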
% is scaled to controls: 0 for no effect and ±100 for the full control effect; potency is read from the fitted curve at half-maximal effect.

Chain of Microtubule-associated protein tau (Homo sapiens) (P10636 whole entry, looked up): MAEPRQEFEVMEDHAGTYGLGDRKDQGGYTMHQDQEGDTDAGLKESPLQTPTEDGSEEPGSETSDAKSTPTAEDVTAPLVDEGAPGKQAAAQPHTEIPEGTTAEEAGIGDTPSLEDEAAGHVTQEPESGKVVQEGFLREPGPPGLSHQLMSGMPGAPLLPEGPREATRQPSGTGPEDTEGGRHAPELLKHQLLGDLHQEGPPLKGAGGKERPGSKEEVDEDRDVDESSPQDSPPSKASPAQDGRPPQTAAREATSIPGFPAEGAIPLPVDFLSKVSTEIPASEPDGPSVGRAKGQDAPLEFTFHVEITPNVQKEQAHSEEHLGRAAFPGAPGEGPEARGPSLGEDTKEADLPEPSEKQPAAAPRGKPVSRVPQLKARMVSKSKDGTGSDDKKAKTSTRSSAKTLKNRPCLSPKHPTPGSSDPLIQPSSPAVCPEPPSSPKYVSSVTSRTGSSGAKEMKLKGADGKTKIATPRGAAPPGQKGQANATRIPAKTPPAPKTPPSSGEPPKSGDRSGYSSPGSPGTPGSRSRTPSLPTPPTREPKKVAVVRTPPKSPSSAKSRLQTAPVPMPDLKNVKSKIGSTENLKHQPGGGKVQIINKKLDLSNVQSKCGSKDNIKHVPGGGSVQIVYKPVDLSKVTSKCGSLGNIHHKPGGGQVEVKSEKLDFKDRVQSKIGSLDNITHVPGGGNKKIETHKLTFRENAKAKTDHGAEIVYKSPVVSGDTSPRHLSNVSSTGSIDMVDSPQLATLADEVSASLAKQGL

| Compound | activity change, negative = inhibition | Potency |
| --- | --- | --- |
| CCN(CC)CCN1C(=O)C(=O)/C(=C(/O)c2ccc(OC)c(OC)c2)C1c1ccccn1 (stereo not given) |  | 20 µM (active) |
| CCn1c(SCC(=O)NCC2CCCO2)nc2cc(S(=O)(=O)N3CCCCC3)ccc21 (stereo not given) | 0.9% (inactive) |  |
| Cc1cc(C(=O)O)ccc1[N+](=O)[O-] | -1.2% (inactive) |  |
| O=C(O)[C@H](CCc1ccccn1)c1ccccc1 | -5.3% [at 11.4 µM] (inactive) |  |
| Cc1ccc(Cn2c(NC(=O)c3ccco3)nc3ccccc32)cc1 | 14.6% (inactive) |  |
| O=C1C(=O)N(CCN2CCOCC2)C(c2ccccn2)/C1=C(/O)c1ccc(Cl)cc1 (stereo not given) | 64.6% (inactive) |  |
| COc1ccccc1-c1nc(N2CCN(C)CC2)c2ccccc2n1 | -25.5% (inactive) |  |
| Cc1c(C(=O)OCC(=O)N(CCC#N)c2ccccc2)oc2c1ccc1ccccc12 | 7.5% (inactive) |  |
| CCn1c(COc2cccc(OC)c2)nnc1SCC(=O)N1CCOCC1 | 3% (inactive) |  |
| CCOc1ccccc1C(=O)NCc1ccco1 |  | inactive |
| C[N+](C)(CCCCCC[N+](C)(C)CCCN1C(=O)c2cccc3cccc(c23)C1=O)CCCN1C(=O)c2cccc3cccc(c23)C1=O |  | 2 µM (active) |
| CC(Cc1ccccc1)C(=O)N(C)Cc1ccccc1 (stereo not given) | -18.4% (inactive) |  |
| Cc1cccc(OCC(O)Cn2c(=N)n(CCN3CCOCC3)c3ccccc32)c1 (stereo not given) | 16% (inactive) |  |
| CNc1ncnc2ccc(-c3cccc(NS(C)(=O)=O)c3)cc12 | -8.5% (inactive) |  |
| CCOC(=O)c1cn(CC(=O)Nc2ccc(C(C)C)cc2)nn1 | -18% (inactive) |  |
| CCc1c(C)n([O-])c2c([n+]1=O)CCCCC2 | -6.7% (inactive) |  |
| CNc1nc(-c2ccccc2OC)nc2ccccc12 |  | 12.6 µM (active) |
| CC(C)OCCCNc1nc2c(c(=O)n(Cc3ccccc3F)c(=O)n2C)n1C | 8.7% (inactive) |  |
| COC(=O)c1ccc(C(NC(=O)OCc2ccccc2)/C(C)=C/[C@@H](C)C(=O)NCc2cc(C)on2)cc1 (stereo not given in full) | -4.6% (inactive) |  |
| O=S(=O)(NCc1cccnc1)c1ccc(Br)s1 | -1.9% (inactive) |  |
| CCOc1cc(NC(=O)c2ccco2)c(OCC)cc1NC(=O)COc1ccccc1 | -5.3% (inactive) |  |
| COc1ccccc1-c1nc(NCCNC(C)=O)c2ccccc2n1 | -3.8% (inactive) |  |
| COc1cccc(Nc2ncc3ncc(=O)n(C4CC4)c3n2)c1 |  | 12.6 µM (active) |
| O=C(O)CCCCC(=O)O | 0% (inactive) |  |
| O=C(c1ccc2c(c1)N(Cc1ccc(F)cc1)C(=O)CS2)N1CCOCC1 | -5.7% (inactive) |  |
